Values joined by “and” are separate entries in the source; they are usually repeats but may differ in a detail not shown here. Identical values can stand only once. Active and inactive are the calls of the source. Rule for the calls: active = hit-call score of the fitted dose curve at least 0.9, where 1 is the maximum; inactive = score below 0.9.

This assay in a line: BSK_SAg_SRB: Viability Assessment in the BioMAP Diversity Plus: SAg Assay (AID 2283096).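 Note: cells read one day after compound addition; hits may be either gain or loss of signal compared with DMSO.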 The conditions noted are these: primary human HUVEC with PBMC. Put shortly: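 Total protein by sulforhodamine B staining, 24 h after dosing, in HUVEC–PBMC co-culture; DMSO-referenced bidirectional fitting.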
`C=CC=CC=CCCCCC`: the outcome was inactive.

As to `CCO[Si](C)(OCC)OCC`, the result was inactive.

Take `c1ccc(-c2ccccn2)nc1`: the outcome was inactive.

Regarding `CCOC(=O)c1ccccc1C(=C1C=C(Br)C(=O)C(Br)=C1)c1cc(Br)c(O)c(Br)c1`, the AC50 is 21.1 µM (active) and 18.9 µM (active).

For `Nc1ccc(N)c(Cl)c1`, the AC50 was 27.7 µM (active).

`COCc1c(C(C)C)nc(C(C)C)c(/C=C/[C@@H](O)C[C@@H](O)CC(=O)O)c1-c1ccc(F)cc1`: the AC50 was 0.0355 µM (active).

As for `CC(C)C(=O)C(C)C`, the outcome was inactive.

With `O=c1c2ccccc2oc2ccccc12`, the outcome was inactive.

For the compound `O=C(Cl)c1cc(C(=O)Cl)cc(C(=O)Cl)c1`, the AC50 is 30.7 µM (active).

Consider `CO[Si](OC)(OC)c1ccccc1`, for which the result was inactive.

For the compound `C=CCOc1c(Br)cc(Br)cc1Br`, the result was inactive.

`CN1C(=O)N(C)C(O)C1O` (stereo not drawn): the outcome was inactive.

Consider `O=C(c1ccc(O)cc1)c1ccc(O)cc1O`, for which the result was inactive.

In the case of `CCO[Si](CCCN=C=O)(OCC)OCC`, the result was inactive.

On to `O=C(Nc1ccccc1SSc1ccccc1NC(=O)c1ccccc1)c1ccccc1`, for which the outcome was inactive.

Turning to `CCOc1nc(F)cc2nc(S(=O)(=O)Nc3c(Cl)cccc3C(=O)OC)nn12`, the result was inactive.

Take `C=CC(=O)OCC(Br)CBr` (stereo not drawn): the AC50 is 34.1 µM (active).

In the case of `CC1OC1C1CCC2(C)OC2C1` (stereo not drawn), the outcome was inactive.

On to `CCCCNc1ccc(NCCCC)c2c1C(=O)c1ccccc1C2=O`, for which the outcome was inactive.

For `C=C[Si](OC(C)=O)(OC(C)=O)OC(C)=O`, the result was inactive.

As for `CCCCC(CC)COCC1CO1` (stereo not drawn), the result was inactive.

In the case of `O=C1CCCN1CCO`, the outcome was inactive.

`CCCCCCCCc1ccc(Nc2ccc(CCCCCCCC)cc2)cc1`: the outcome was inactive.

The term AC50 denotes the concentration at which the activity in the assay is half-maximal.
